In general, residual activity refers to the signal under treatment as a percentage of the control signal.

Experiment [1] addresses T1, Serine/threonine-protein kinase 3 (Homo sapiens) (UniProt Q13188).
T1 sequence (whole entry): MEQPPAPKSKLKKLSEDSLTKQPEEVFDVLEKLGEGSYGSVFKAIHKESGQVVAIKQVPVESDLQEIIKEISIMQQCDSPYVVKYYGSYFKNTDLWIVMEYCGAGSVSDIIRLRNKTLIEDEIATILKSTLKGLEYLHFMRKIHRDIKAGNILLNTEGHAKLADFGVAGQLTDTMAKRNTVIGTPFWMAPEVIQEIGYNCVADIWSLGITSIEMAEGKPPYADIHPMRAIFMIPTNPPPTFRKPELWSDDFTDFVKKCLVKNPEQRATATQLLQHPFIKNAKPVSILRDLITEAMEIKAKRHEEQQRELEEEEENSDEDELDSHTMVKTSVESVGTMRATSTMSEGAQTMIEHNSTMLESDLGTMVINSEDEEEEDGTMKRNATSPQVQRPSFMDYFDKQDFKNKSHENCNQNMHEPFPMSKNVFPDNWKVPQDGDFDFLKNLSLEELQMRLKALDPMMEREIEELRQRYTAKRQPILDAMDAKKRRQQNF
The note with it: at 1 µM.

Experiment [2] addresses T1, Serine/threonine-protein kinase 3 (Homo sapiens). The note with it: at 10 µM.
Experiment [3] deals with Serine/threonine-protein kinase 24 (Homo sapiens) (UniProt Q9Y6E0). The note with it: at 1 µM.
Chain of Serine/threonine-protein kinase 24 (Homo sapiens) (Q9Y6E0 whole entry, looked up): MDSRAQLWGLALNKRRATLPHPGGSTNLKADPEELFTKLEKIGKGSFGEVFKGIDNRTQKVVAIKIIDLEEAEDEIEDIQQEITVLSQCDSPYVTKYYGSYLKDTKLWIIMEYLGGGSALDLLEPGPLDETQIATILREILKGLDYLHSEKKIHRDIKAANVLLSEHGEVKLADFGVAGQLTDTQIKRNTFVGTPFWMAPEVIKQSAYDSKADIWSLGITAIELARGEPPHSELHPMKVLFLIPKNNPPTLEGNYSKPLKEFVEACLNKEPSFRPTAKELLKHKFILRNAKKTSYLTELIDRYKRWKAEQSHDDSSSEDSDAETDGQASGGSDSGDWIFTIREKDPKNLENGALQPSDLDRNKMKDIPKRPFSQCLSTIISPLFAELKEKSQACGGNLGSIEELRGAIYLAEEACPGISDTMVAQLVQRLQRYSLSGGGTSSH
The target is the same in experiment [4]. The note with it: at 10 µM.
The target of experiment [5] is T2, Tyrosine-protein kinase Mer (Homo sapiens) (UniProt Q12866).
T2 sequence (whole entry): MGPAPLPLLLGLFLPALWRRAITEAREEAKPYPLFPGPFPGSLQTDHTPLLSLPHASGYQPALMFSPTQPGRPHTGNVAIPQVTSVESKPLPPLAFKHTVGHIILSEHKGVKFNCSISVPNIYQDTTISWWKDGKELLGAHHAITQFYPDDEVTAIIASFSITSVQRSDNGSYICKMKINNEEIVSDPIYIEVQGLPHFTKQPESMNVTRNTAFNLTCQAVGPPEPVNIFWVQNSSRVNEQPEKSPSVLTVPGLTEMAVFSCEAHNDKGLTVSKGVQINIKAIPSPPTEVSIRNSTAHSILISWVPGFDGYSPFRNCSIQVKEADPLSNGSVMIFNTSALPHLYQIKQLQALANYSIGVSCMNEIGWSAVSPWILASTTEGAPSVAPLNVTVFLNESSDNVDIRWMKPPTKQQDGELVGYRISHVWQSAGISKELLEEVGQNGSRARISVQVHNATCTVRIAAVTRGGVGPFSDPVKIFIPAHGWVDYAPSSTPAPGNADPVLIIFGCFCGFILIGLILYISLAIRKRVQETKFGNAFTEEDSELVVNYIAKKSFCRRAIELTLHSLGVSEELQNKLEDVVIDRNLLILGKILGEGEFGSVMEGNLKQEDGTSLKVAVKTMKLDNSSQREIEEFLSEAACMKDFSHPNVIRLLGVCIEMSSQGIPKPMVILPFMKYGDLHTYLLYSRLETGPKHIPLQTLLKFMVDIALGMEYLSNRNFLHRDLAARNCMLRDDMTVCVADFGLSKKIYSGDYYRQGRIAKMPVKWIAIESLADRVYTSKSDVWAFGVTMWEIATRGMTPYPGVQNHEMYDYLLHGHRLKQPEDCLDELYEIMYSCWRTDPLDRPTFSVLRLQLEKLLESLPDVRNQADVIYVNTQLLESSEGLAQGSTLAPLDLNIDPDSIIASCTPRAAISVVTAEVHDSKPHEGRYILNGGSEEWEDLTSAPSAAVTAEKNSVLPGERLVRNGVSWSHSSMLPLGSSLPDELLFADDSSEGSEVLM
The settings on record: at 1 µM.

Experiment [6] has as its target T2, Tyrosine-protein kinase Mer (Homo sapiens). The settings on record: at 10 µM.
The target of experiment [7] is Hepatocyte growth factor receptor (Homo sapiens) (UniProt P08581). The settings on record: at 1 µM.
Chain of Hepatocyte growth factor receptor (Homo sapiens) (P08581 whole entry): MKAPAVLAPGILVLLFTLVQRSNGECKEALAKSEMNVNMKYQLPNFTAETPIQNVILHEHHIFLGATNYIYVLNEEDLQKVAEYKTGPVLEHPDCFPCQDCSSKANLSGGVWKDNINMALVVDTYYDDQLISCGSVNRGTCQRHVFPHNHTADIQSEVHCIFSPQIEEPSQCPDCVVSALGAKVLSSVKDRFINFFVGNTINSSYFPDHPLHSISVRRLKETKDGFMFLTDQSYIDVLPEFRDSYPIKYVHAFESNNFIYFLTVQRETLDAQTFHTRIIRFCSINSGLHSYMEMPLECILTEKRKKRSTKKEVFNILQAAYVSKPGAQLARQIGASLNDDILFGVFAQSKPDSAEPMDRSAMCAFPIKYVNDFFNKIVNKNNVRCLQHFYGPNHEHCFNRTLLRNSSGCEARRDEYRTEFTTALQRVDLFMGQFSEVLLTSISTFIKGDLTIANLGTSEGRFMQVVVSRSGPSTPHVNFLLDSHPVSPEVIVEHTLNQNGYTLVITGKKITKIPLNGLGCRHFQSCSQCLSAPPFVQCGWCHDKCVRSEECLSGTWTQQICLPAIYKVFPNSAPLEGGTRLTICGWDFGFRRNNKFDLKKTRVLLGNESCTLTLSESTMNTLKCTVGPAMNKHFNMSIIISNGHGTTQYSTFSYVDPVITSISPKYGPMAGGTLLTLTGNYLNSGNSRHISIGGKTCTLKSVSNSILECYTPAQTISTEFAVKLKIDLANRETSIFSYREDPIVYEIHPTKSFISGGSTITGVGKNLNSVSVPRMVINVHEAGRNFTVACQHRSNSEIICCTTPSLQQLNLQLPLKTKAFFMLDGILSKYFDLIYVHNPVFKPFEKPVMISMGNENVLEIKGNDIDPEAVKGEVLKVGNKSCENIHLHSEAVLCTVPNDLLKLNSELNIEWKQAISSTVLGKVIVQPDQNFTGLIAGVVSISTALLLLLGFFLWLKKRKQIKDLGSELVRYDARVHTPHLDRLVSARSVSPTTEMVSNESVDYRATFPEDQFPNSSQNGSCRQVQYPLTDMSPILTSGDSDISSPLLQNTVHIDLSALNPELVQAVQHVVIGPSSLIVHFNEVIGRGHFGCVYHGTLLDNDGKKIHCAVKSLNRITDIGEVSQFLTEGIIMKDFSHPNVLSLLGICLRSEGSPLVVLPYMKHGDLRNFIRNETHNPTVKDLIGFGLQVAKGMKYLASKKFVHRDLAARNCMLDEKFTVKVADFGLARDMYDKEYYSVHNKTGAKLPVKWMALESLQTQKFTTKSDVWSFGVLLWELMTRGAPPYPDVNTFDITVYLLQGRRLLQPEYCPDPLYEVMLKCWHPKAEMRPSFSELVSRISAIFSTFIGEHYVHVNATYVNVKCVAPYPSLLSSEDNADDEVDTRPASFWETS
Experiment [8] has the same target. The settings on record: at 10 µM.
In experiment [9] the target is MAP kinase-interacting serine/threonine-protein kinase 2 (Homo sapiens) (UniProt Q9HBH9). The note with it: at 1 µM.
Chain of MAP kinase-interacting serine/threonine-protein kinase 2 (Homo sapiens) (Q9HBH9 whole entry, looked up): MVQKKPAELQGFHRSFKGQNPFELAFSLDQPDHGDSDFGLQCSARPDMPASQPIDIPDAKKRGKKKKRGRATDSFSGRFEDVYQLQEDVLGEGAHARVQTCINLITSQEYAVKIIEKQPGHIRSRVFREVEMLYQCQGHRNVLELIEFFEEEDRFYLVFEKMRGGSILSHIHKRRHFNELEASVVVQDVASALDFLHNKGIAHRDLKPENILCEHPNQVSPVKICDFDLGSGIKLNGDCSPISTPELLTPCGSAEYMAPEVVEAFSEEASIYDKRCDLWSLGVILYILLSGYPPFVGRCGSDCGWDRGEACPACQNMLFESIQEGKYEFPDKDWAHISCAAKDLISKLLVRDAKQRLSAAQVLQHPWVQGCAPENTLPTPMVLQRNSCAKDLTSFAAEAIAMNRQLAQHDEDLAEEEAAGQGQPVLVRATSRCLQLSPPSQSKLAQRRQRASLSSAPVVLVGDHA
Experiment [10] has the same target. The note with it: at 10 µM.

As for `O=C(Nc1cccc(Nc2nccc(Nc3cccc(C(F)(F)F)c3)n2)c1)C1CC1`, the residual activity in experiment [1] is 89%; in experiment [2], 60%; in experiment [3] it was 72%; in experiment [4], 65%; in experiment [5], 72%; in [6] it was 70%. For the same molecule, the residual activity came to 79% in experiment [7], 55% in [8], 70% in experiment [9] and 77% in experiment [10].
Consider `O=C(O)c1ccc2c3c1cccc3c(=O)n1c3ccccc3nc21`, for which the residual activity was found to be 103% in [1]; 81% in [2]; 97% in experiment [3]; 67% in [4]; 80% in [5]; 28% in experiment [6]. In addition, the residual activity in experiment [7] turned out to be 130%; in experiment [8], 73%; in experiment [9], 67%; in experiment [10] it was 23%.
On to `O=C1NC(=O)c2c1c1c3ccccc3[nH]c1c1[nH]c3cc(Br)ccc3c21`, for which the residual activity amounted to 89% in experiment [1]; 62% in [2]; 92% in [3]; 80% in [4]; 87% in experiment [5]; 68% in experiment [6]. Besides, the residual activity was 120% in experiment [7], 116% in experiment [8], 48% in [9] and 41% in [10].
`Cc1ccc(S(=O)(=O)/C=C/C#N)cc1`: the residual activity in experiment [1] was determined as 99%; in [2], 95%; in experiment [3], 86%; in experiment [4], 88%; in experiment [5], 101%; in experiment [6], 108%. The residual activity in experiment [7] was found to be 96%; in [8], 123%; in [9] it was 98%; in [10] it was 101%.
`CC(C)n1cnc2c(NCc3ccccc3)nc(NCCCO)nc21`: the residual activity is 111% in [1]; 99% in experiment [2]; 77% in experiment [3]; 69% in experiment [4]; 98% in [5]; 82% in experiment [6]. Besides, the residual activity in experiment [7] came to 101%; in [8], 79%; in experiment [9], 90%; in [10], 80%.
On to `COc1ccc(S(=O)(=O)N(CCO)c2ccccc2CN(C)C/C=C/c2ccc(Cl)cc2)cc1`, for which the residual activity in experiment [1] was 99%; in experiment [2], 78%; in [3], 78%; in experiment [4] it was 69%; in [5], 93%; in experiment [6] it was 83%. Moreover, the residual activity in [7] came out at 113%; in [8], 120%; in experiment [9] it was 106%; in [10], 96%.
For the molecule `O=C1NC(=O)c2cc(Nc3ccc(F)cc3)c(Nc3ccc(F)cc3)cc21`, the residual activity in [1] was determined as 100%; in experiment [2], 68%; in experiment [3] it was 68%; in experiment [4] it was 54%; in [5], 105%; in experiment [6], 93%. The residual activity in experiment [7] worked out at 89%; in experiment [8], 59%; in experiment [9], 106%; in [10], 86%.
On to `COc1cccc(-c2cc(=O)c3ccccc3o2)c1N`, for which the residual activity in experiment [1] is 97%; in experiment [2] it was 98%; in [3] it was 91%; in experiment [4] it was 89%; in experiment [5], 96%; in experiment [6] it was 101%. For the same molecule, the residual activity was 117% in [7], 116% in [8], 107% in experiment [9] and 113% in experiment [10].
`CO[C@H]1C[C@@H]2CC[C@@H](C)[C@@](O)(O2)C(=O)C(=O)N2CCCC[C@H]2C(=O)O[C@H]([C@H](C)C[C@@H]2CC[C@@H](O)[C@H](OC)C2)CC(=O)[C@H](C)/C=C(\C)[C@@H](O)[C@@H](OC)C(=O)[C@H](C)C[C@H](C)/C=C/C=C/C=C/1C`: the residual activity in experiment [1] came out at 94%; in experiment [2] it was 84%; in experiment [3] it was 64%; in experiment [4], 76%; in [5], 101%; in experiment [6], 93%. Further, the residual activity in experiment [7] was determined as 95%; in experiment [8], 105%; in [9], 105%; in experiment [10], 88%.
For `CCC(=O)Nc1ccc2ncnc(Nc3cccc(Br)c3)c2c1`, the residual activity in experiment [1] was 121%; in experiment [2] it was 91%; in experiment [3], 69%; in [4], 69%; in experiment [5], 108%; in experiment [6], 86%. For the same molecule, the residual activity worked out at 99% in [7], 100% in [8], 30% in experiment [9] and 9% in [10].
As to `O=Nc1c(-c2c(O)[nH]c3ccccc23)[nH]c2ccccc12`, the residual activity was 6% in [1]; 0% in [2]; 42% in [3]; 10% in experiment [4]; -2% in experiment [5]; -3% in [6]. In addition, the residual activity in experiment [7] was found to be 86%; in experiment [8], 13%; in experiment [9], 62%; in [10], 18%.
As for `O=C1Nc2cc(Br)ccc2/C1=C1/Nc2ccccc2/C1=N\O`, the residual activity in [1] was 10%; in experiment [2], 5%; in experiment [3], 62%; in experiment [4], 70%; in experiment [5], 26%; in experiment [6], 4%. Besides, the residual activity is 118% in [7], 97% in [8], 62% in experiment [9] and 77% in [10].
Turning to `Oc1c2ccccc2c2c3c(cccc13)N=N2`, the residual activity in [1] is 16%; in [2], 10%; in [3] it was 57%; in experiment [4] it was 21%; in experiment [5], 22%; in experiment [6], 9%. Moreover, the residual activity in [7] was found to be 87%; in [8], 75%; in experiment [9], 43%; in experiment [10], 10%.
For `Cc1nc(-c2ccccc2)c(-c2ccncc2)o1`, the residual activity was 102% in experiment [1]; 96% in [2]; 101% in experiment [3]; 100% in [4]; 99% in [5]; 88% in [6]. For the same molecule, the residual activity in [7] is 128%; in [8], 94%; in experiment [9] it was 106%; in experiment [10], 77%.
Consider `O=[N+]([O-])c1ccc(-c2nc(-c3ccc(F)cc3)c(-c3ccncc3)[nH]2)cc1`, for which the residual activity came to 110% in [1]; 99% in [2]; 83% in [3]; 82% in [4]; 101% in experiment [5]; 107% in [6]. Besides, the residual activity in experiment [7] was 128%; in experiment [8], 98%; in experiment [9] it was 109%; in experiment [10] it was 106%.
On to `CC(C)n1cnc2/c(=N/c3cccc(Cl)c3)nc(NCCO)[nH]c21`, for which the residual activity in [1] was 71%; in [2] it was 36%; in [3], 62%; in experiment [4], 29%; in [5], 54%; in experiment [6], 10%. In addition, the residual activity in [7] was determined as 87%; in [8], 47%; in [9] it was 95%; in experiment [10], 77%.

The values are drawn from ChEMBL document CHEMBL2218924, “A broad activity screen in support of a chemogenomic map for kinase signalling research and drug discovery” (Biochem J, 2013).
